Assay results from the supplement of paper PMC10849652.
Targets with a hit are over-represented here; the source holds about 8,800 in all. About 0.5% of all pairs of compound and target were hits.

Columns and labels:
Test in all cases: log2 fold change, soluble protein after heating vs DMSO (PISA); higher = thermal stabilisation; K562 lysate, 10 uM; active = over 0.2 and 3.5 SD of the protein, either way, in both replicates (recomputed)
erlotinib = compound: C#Cc1cccc(Nc2ncnc3cc(OCCOC)c(OCCOC)cc23)c1 [erlotinib]
Outline: (§1)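 Pellets of K562 cells were dounce-homogenised in PBS pH 7.4 with 1 mM MgCl2, and the crude extract was held at 1 mg/mL protein for a 30 min treatment with 10 μM compound. Aliquots were heated for 3 min over 48°C-58°C and pooled before NP-40 was added to 0.5% at 4°C. The supernatant from 21,000xg for 90 min was quantified by TMTpro 16plex LC-MS/MS with channel sums equalised. Values are reported from duplicates as log-two fold change in thermal stability relative to solvent controls.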

[1] = compound: C/C(=N\NC(=O)C1=CC(=CC=C1)S(=O)(=O)N2CCOCC2)/C3=C(C=CC(=C3)Cl)O
Outline: as §1

[2] = compound: C1=CC(=CC=C1C2=NC3=C(N2)C=C(C=C3)C(=O)N)OC4=CC=C(C=C4)Cl
Outline: as §1

[3] = compound: C1=CC2=C(C=CC(=C2)/C=C\3/C(=O)NC(=NCC4=CC=CS4)S3)N=C1
Outline: as §1

[4] = compound: C1=CC2=NC=CN=C2C=C1/C=C/3\C(=O)NC(=O)S3
Outline: as §1

[5] = compound: C1=CC=C(C=C1)C2=NC(=C(N2)C3=CC=NC=C3)C4=CC(=C(C=C4)Cl)O
Outline: as §1

[6] = compound: C1=CC=C2C(=C1)C3=NNC4=CC=CC(=C43)C2=O
Outline: as §1

[7] = compound: C1CCN(C1)C(=O)NC2=CC=CC(=C2)NC3=NC=C(C(=N3)NCCC4=CN=CN4)Br
Outline: as §1

[8] = compound: C1CN(CCC1(CC2=CC=C(C=C2)Cl)N)C3=NC=NC4=C3C=CN4
Outline: as §1

IRAK-1-4 Inhibitor I = compound: C1COCCN1CCN2C3=CC=CC=C3N=C2NC(=O)C4=CC(=CC=C4)[N+](=O)[O-] [IRAK-1-4 Inhibitor I]
Outline: as §1

ibrutinib = compound: C=CC(=O)N1CCC[C@@H](n2nc(-c3ccc(Oc4ccccc4)cc3)c3c(N)ncnc32)C1 [ibrutinib]
Outline: as §1

[9] = compound: CC(=O)c1cnc2ccc(-c3cc(Cl)c(O)c(Cl)c3)nc2c1N[C@H]1CC[C@H](CN(C)C)CC1
Outline: as §1

ralimetinib = compound: CC(C)(C)Cn1c(N)nc2ccc(-c3[nH]c(C(C)(C)C)nc3-c3ccc(F)cc3)nc21 [ralimetinib]
Outline: as §1

[10] = compound: CC(C)(O)CC(=O)NCCn1ccc2ncnc(Nc3ccc(Oc4cccc(C(F)(F)F)c4)c(Cl)c3)c21
Outline: as §1

[11] = compound: CC(C)C1=C2N=C(C=C(N2N=C1)NCC3=CC=CC=C3)NCCCCCCN
Outline: as §1

[12] = compound: CC1=C(C(CC(=O)N1)C2=CC=C(C=C2)C(F)(F)F)C(=O)NC3=C(C=C4C(=C3)C=NN4)F
Outline: as §1

[13] = compound: CC1=C(C2=C(C=C1)C(=O)C3=CC=CC=C3N2CCCN)C
Outline: as §1

[14] = compound: CC1=C(C=C(C=C1)NC(=O)C2=CC(=CC=C2)C(C)(C)C#N)NC3=CC4=C(C=C3)N=CN(C4=O)C
Outline: as §1

[15] = compound: CC1=C(C=C(C=C1)NC(=O)C2=CC(=CC=C2)N(C)C)NC(=O)C3=CC=C(C=C3)O
Outline: as §1

[16] = compound: CC1=CC=C(C=C1)SC2=C3C=C(SC3=CN=C2)C(=O)N
Outline: as §1

UniProt P48729, sequence (P48729 whole entry, looked up): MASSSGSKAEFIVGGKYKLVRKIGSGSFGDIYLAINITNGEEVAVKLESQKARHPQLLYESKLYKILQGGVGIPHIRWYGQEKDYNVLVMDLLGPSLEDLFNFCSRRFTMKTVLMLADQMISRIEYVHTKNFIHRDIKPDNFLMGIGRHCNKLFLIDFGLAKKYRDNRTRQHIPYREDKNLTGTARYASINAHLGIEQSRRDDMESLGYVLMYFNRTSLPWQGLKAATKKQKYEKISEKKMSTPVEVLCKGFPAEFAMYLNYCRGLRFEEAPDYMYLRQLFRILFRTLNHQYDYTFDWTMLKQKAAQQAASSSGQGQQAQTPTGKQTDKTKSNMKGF
UniProt P39880, sequence (P39880 whole entry, looked up): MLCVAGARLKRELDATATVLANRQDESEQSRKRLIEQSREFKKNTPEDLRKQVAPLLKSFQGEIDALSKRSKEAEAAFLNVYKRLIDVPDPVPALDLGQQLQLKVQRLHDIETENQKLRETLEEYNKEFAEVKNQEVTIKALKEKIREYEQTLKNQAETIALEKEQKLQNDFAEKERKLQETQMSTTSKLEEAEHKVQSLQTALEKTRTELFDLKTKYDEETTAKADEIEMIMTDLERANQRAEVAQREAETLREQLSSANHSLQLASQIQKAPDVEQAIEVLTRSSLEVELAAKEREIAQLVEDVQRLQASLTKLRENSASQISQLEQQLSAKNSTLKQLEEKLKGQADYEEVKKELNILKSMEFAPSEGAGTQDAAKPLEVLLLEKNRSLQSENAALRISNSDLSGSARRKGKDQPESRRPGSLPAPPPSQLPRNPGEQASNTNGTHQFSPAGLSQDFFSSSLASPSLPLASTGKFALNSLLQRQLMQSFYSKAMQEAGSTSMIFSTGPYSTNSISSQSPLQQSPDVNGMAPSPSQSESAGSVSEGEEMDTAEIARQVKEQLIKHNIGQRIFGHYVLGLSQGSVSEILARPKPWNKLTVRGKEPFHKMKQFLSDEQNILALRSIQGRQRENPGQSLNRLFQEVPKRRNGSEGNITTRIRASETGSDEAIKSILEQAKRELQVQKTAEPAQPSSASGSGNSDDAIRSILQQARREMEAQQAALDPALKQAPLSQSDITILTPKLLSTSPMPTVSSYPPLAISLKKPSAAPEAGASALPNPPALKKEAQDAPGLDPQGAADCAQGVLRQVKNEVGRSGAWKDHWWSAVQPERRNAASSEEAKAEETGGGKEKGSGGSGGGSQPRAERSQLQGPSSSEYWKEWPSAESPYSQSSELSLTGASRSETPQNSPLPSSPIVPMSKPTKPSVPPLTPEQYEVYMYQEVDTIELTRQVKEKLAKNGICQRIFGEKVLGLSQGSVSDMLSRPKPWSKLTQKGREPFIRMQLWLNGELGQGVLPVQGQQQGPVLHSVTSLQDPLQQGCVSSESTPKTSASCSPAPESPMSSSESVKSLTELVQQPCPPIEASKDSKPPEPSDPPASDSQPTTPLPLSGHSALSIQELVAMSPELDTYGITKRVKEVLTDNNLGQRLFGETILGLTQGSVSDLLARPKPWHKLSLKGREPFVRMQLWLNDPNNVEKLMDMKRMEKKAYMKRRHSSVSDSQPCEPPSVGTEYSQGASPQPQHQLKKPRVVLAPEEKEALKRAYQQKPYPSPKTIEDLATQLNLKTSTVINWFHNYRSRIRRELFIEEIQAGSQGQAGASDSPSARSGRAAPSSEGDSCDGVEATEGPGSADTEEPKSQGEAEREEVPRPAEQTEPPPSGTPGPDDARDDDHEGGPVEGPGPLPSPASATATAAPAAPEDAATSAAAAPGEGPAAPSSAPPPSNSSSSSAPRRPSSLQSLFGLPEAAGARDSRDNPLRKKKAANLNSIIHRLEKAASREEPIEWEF
UniProt Q96DG6, sequence (Q96DG6 whole entry, looked up): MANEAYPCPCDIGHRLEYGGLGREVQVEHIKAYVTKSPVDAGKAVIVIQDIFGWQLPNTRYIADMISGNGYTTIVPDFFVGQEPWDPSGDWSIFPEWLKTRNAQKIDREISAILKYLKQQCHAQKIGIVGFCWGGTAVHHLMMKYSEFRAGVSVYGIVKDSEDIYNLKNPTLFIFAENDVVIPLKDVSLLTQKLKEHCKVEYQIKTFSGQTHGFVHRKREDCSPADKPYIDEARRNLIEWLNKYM
UniProt P09543, sequence (P09543 whole entry, looked up): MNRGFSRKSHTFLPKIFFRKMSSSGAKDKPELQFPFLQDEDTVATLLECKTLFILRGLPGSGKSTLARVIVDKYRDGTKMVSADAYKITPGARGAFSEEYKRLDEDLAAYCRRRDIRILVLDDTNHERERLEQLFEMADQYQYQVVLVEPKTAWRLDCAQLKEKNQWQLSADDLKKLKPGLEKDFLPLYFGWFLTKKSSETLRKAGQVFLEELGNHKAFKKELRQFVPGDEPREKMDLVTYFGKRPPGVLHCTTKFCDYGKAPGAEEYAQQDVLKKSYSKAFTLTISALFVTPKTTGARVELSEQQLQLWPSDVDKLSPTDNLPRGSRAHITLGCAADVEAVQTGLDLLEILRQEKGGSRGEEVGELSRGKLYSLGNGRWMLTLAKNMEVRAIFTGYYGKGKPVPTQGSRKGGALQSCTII
UniProt Q9Y6M4, sequence (Q9Y6M4 whole entry, looked up): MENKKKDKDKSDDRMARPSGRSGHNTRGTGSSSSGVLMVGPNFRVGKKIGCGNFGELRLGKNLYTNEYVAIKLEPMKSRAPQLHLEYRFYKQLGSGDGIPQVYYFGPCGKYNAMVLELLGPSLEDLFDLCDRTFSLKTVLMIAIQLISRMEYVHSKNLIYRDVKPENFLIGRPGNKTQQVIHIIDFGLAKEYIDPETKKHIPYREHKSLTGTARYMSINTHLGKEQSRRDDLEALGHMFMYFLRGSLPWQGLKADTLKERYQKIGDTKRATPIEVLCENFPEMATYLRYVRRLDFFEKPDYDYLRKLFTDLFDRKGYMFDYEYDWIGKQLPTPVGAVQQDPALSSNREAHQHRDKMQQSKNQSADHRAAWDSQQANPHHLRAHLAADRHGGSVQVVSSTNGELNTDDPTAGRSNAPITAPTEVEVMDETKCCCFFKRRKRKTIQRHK
UniProt P83436, sequence (P83436 whole entry, looked up): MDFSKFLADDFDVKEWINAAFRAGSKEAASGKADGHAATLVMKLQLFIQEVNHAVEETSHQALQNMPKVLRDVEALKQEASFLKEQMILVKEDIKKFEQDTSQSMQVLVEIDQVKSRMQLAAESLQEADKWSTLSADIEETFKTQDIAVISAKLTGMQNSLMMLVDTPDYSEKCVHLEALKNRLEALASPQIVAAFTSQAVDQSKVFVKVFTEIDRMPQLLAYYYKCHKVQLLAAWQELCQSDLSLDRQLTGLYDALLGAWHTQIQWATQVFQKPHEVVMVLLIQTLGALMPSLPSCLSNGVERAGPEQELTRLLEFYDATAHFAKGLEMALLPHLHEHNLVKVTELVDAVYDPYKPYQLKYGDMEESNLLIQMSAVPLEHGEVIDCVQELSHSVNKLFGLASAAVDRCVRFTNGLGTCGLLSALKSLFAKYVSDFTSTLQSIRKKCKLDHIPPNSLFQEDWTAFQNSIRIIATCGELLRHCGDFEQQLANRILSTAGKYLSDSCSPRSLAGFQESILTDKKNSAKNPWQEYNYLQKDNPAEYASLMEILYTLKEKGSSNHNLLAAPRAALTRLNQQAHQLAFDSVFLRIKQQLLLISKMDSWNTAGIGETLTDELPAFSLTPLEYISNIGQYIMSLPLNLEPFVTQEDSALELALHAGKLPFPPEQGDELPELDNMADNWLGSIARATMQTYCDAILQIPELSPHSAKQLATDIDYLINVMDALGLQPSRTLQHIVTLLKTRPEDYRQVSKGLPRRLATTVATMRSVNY
UniProt P68400, sequence (P68400 whole entry, looked up): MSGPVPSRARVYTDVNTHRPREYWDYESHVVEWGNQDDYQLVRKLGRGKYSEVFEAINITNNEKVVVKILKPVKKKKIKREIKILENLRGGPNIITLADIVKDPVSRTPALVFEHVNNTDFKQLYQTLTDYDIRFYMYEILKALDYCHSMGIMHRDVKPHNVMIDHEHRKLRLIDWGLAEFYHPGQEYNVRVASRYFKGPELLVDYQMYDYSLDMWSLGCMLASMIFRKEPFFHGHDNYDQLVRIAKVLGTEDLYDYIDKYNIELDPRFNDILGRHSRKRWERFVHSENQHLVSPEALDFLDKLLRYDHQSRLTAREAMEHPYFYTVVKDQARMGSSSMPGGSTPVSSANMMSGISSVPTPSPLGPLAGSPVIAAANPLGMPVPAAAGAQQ
UniProt Q9H467, sequence (Q9H467 whole entry, looked up): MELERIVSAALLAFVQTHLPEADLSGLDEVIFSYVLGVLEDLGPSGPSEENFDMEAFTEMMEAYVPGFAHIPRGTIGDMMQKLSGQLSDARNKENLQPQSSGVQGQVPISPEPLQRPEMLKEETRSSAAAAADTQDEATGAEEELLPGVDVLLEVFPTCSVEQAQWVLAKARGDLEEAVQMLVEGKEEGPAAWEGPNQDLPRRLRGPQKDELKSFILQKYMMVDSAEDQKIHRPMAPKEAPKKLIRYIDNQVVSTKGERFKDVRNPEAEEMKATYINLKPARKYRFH
UniProt P21964, sequence (P21964 whole entry, looked up): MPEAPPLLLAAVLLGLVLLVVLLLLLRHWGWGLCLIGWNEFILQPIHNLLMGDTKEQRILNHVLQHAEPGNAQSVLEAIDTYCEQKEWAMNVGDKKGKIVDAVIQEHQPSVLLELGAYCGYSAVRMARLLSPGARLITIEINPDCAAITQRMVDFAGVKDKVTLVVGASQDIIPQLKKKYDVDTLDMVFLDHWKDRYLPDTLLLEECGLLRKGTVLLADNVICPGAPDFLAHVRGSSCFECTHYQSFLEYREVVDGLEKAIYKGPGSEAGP
UniProt Q5RI15, sequence (Q5RI15 whole entry, looked up): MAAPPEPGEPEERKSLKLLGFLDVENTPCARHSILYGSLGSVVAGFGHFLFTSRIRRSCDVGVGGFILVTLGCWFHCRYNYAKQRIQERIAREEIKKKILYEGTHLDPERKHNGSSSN

Target	log2 fold change (erlotinib)	log2 fold change [1]	log2 fold change [2]	log2 fold change [3]	log2 fold change [4]	log2 fold change [5]	log2 fold change [6]	log2 fold change [7]	log2 fold change [8]	log2 fold change (IRAK-1-4 Inhibitor I)	log2 fold change (ibrutinib)	log2 fold change [9]	log2 fold change (ralimetinib)	log2 fold change [10]	log2 fold change [11]	log2 fold change [12]	log2 fold change [13]	log2 fold change [14]	log2 fold change [15]	log2 fold change [16]
CNP (UniProt P09543)	-0.005 (inactive)	-0.066 (inactive)	0.002 (inactive)	-0.012 (inactive)	-0.022 (inactive)	0.007 (inactive)	-0.004 (inactive)	-0.016 (inactive)	0 (inactive)	-0.002 (inactive)	0.024 (inactive)	0.01 (inactive)	0.028 (inactive)	0.019 (inactive)	0.022 (inactive)	0.042 (inactive)	0.038 (inactive)	-0.018 (inactive)	-0.015 (inactive)	0.01 (inactive)
CSNK1A1 (UniProt P48729)	-0.027 (inactive)	-0.106 (inactive)	0.093 (inactive)	0.028 (inactive)	0.013 (inactive)	0.217 (inactive)	0.406 (active)	-0.082 (inactive)	-0.032 (inactive)	-0.038 (inactive)	-0.098 (inactive)	0.148 (inactive)	0.088 (inactive)	-0.002 (inactive)	-0.035 (inactive)	-0.019 (inactive)	-0.002 (inactive)	-0.029 (inactive)	0 (inactive)	0.003 (inactive)
CUX1 isoform 3 (UniProt P39880)	-0.015 (inactive)	-0.017 (inactive)	-0.007 (inactive)	0.03 (inactive)	-0.049 (inactive)	-0.039 (inactive)	0.003 (inactive)	-0.004 (inactive)	0.07 (inactive)	0.014 (inactive)	0.073 (inactive)	0.002 (inactive)	0.003 (inactive)	-0.061 (inactive)	0.017 (inactive)	-0.022 (inactive)	0.003 (inactive)	-0.051 (inactive)	0.012 (inactive)	0.005 (inactive)
CMBL (UniProt Q96DG6)	0.026 (inactive)	0.047 (inactive)	-0.03 (inactive)	-0.031 (inactive)	0.01 (inactive)	-0.002 (inactive)	0.045 (inactive)	0.006 (inactive)	-0.002 (inactive)	0.025 (inactive)	-0.059 (inactive)	0.22 (active)	0.018 (inactive)	-0.009 (inactive)	-0.056 (inactive)	-0.082 (inactive)	0 (inactive)	0.014 (inactive)	-0.04 (inactive)	-0.011 (inactive)
DDB2 (UniProt Q92466)	-0.007 (inactive)	-0.028 (inactive)	0.07 (inactive)	0.052 (inactive)	0.064 (inactive)	-0.024 (inactive)	0 (inactive)	-0.075 (inactive)	-0.041 (inactive)	0.026 (inactive)	0.075 (inactive)	-0.016 (inactive)	0.009 (inactive)	-0.033 (inactive)	-0.007 (inactive)	0.091 (inactive)	-0.003 (inactive)	0.009 (inactive)	0 (inactive)	0.01 (inactive)
COX20 isoform 2 (UniProt Q5RI15)	0.022 (inactive)	0.004 (inactive)	-0.018 (inactive)	-0.001 (inactive)	-0.129 (inactive)	0.016 (inactive)	-0.036 (inactive)	-0.09 (inactive)	0.034 (inactive)	0.048 (inactive)	0.28 (inactive)	0.017 (inactive)	0.084 (inactive)	0.032 (inactive)	-0.003 (inactive)	-0.007 (inactive)	-0.04 (inactive)	0.003 (inactive)	0.001 (inactive)	-0.023 (inactive)
COG7 (UniProt P83436)	0.026 (inactive)	-0.007 (inactive)	-0.025 (inactive)	0.034 (inactive)	0.012 (inactive)	0.006 (inactive)	-0.037 (inactive)	-0.022 (inactive)	0.05 (inactive)	-0.039 (inactive)	-0.04 (inactive)	-0.012 (inactive)	0.03 (inactive)	0.006 (inactive)	-0.049 (inactive)	-0.034 (inactive)	-0.001 (inactive)	-0.029 (inactive)	0.058 (inactive)	-0.007 (inactive)
CSNK2A2 (UniProt P19784)	0 (inactive)	-0.209 (inactive)	-0.015 (inactive)	0.383 (inactive)	0.699 (active)	0.032 (inactive)	0.375 (inactive)	0.277 (inactive)	0.024 (inactive)	0.022 (inactive)	-0.015 (inactive)	0.666 (active)	0.012 (inactive)	-0.014 (inactive)	-0.01 (inactive)	-0.046 (inactive)	0.185 (inactive)	-0.017 (inactive)	0.003 (inactive)	0 (inactive)
CUEDC2 (UniProt Q9H467)	-0.011 (inactive)	0.044 (inactive)	0.032 (inactive)	0.035 (inactive)	-0.02 (inactive)	0 (inactive)	-0.039 (inactive)	0.029 (inactive)	-0.106 (inactive)	0.013 (inactive)	0.056 (inactive)	0.044 (inactive)	0.001 (inactive)	-0.032 (inactive)	0.026 (inactive)	-0.027 (inactive)	-0.014 (inactive)	0.052 (inactive)	0.018 (inactive)	-0.082 (inactive)
CSNK1G3 (UniProt Q9Y6M4)	-0.115 (inactive)	-0.018 (inactive)	0.097 (inactive)	0.149 (inactive)	0.073 (inactive)	-0.043 (inactive)	0.234 (inactive)	0.018 (inactive)	0.079 (inactive)	0.022 (inactive)	-0.025 (inactive)	0.529 (active)	0.003 (inactive)	-0.048 (inactive)	-0.038 (inactive)	-0.007 (inactive)	0.024 (inactive)	0.031 (inactive)	-0.066 (inactive)	0.132 (inactive)
COMT (UniProt P21964)	0.031 (inactive)	-0.03 (inactive)	-0.01 (inactive)	0.011 (inactive)	-0.029 (inactive)	0.001 (inactive)	0.043 (inactive)	-0.024 (inactive)	-0.033 (inactive)	0.019 (inactive)	0.01 (inactive)	0.019 (inactive)	0.01 (inactive)	0.016 (inactive)	0.009 (inactive)	-0.045 (inactive)	0.002 (inactive)	0.031 (inactive)	0.019 (inactive)	0.01 (inactive)
CHEK1 (UniProt O14757)	-0.048 (inactive)	-0.057 (inactive)	0 (inactive)	0.27 (active)	0.008 (inactive)	0.023 (inactive)	0.06 (inactive)	-0.108 (inactive)	0.02 (inactive)	-0.011 (inactive)	0.019 (inactive)	0.104 (inactive)	0.032 (inactive)	-0.004 (inactive)	-0.003 (inactive)	0.004 (inactive)	0.011 (inactive)	0.026 (inactive)	-0.005 (inactive)	-0.024 (inactive)
DMAC2L (UniProt Q99766)	-0.057 (inactive)	0.033 (inactive)	-0.017 (inactive)	0.008 (inactive)	-0.074 (inactive)	0.015 (inactive)	-0.066 (inactive)	-0.068 (inactive)	0.027 (inactive)	-0.005 (inactive)	0.046 (inactive)	-0.046 (inactive)	0.037 (inactive)	-0.017 (inactive)	0.017 (inactive)	0.005 (inactive)	-0.018 (inactive)	0.008 (inactive)	-0.043 (inactive)	-0.019 (inactive)
CSNK2A1 (UniProt P68400)	0.005 (inactive)	-0.111 (inactive)	-0.02 (inactive)	0.225 (inactive)	0.356 (active)	0.017 (inactive)	0.219 (inactive)	0.112 (inactive)	-0.02 (inactive)	0 (inactive)	-0.041 (inactive)	0.468 (active)	0.002 (inactive)	-0.028 (inactive)	-0.054 (inactive)	-0.039 (inactive)	0.158 (inactive)	-0.078 (inactive)	-0.01 (inactive)	0.002 (inactive)
CKAP5 (UniProt Q14008)	0.018 (inactive)	0.003 (inactive)	0.005 (inactive)	-0.01 (inactive)	-0.009 (inactive)	0.002 (inactive)	-0.055 (inactive)	-0.015 (inactive)	0.004 (inactive)	0.001 (inactive)	-0.024 (inactive)	-0.008 (inactive)	0.015 (inactive)	-0.012 (inactive)	-0.007 (inactive)	0.007 (inactive)	0.005 (inactive)	-0.013 (inactive)	0.023 (inactive)	0.006 (inactive)
COG6 (UniProt Q9Y2V7)	-0.059 (inactive)	0.153 (inactive)	-0.074 (inactive)	-0.07 (inactive)	-0.008 (inactive)	0.015 (inactive)	0.024 (inactive)	0.008 (inactive)	0.077 (inactive)	0.006 (inactive)	-0.003 (inactive)	0.005 (inactive)	0.016 (inactive)	-0.059 (inactive)	-0.028 (inactive)	-0.017 (inactive)	0.016 (inactive)	0.004 (inactive)	0.033 (inactive)	0.021 (inactive)
